Only some compounds are listed: those with a hit (about 12% of all), similar ones and a draw of the others.
Sfp inh = Sfp phosphopantetheinyl transferase inhibition; AID 1490; Biochemical Sfp PPTase activity, qHTS; Q9F4F7; Potency, µM, for the others: largest response in the series, negative = inhibition, actives largely listed as inhibitors; hit rate 3.5% among 310,000;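 note: the enzyme is Sfp with the accession as filed and its product quenches rhodamine fluorescence; 0% = enzyme reaction without inhibitor and -100% = no enzyme wells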
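Fluorescence-quenching assay with 15 nM Sfp, 5 uM rhodamine-CoA and 12.5 uM BHQ-2-labelled ybbR peptide in pH 7.6 Hepes/MgCl2 buffer. Enzyme was pre-incubated with compound for 15 min at room temperature. Rate was taken from the 30-min fluorescence change (525/598 nm).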
BAZ2B inh = blocks human BAZ2B; hit rate 4.4% among 360,000; Potency, µM (highest dose often 114 µM), without a hit: at the highest dose activity change, negative = inhibition, actives largely listed as inhibitors; Q9UIF8; AID 504333; AlphaScreen BAZ2B-H3K14Ac peptide displacement; note: % is set by controls: 0 for no effect and ±100 for the full control effect; nearly all actives have a fitted effect of over 60% in size
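Compounds, titrated to a top concentration of 110 uM, were incubated 30 min at room temperature with preformed BAZ2B/acetyl-K14 H3 peptide complex (50 nM each). Proximity signal was measured by AlphaScreen after 20 min with beads.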
JMJD2A Tudor = blocks the human JMJD2A Tudor domain | hit rate 4.4% among 390,000 | Potency, µM (series often up to 114 µM), for the others: at the highest dose activity change, negative = inhibition, hits mostly inhibitors | O75164 | AlphaScreen JMJD2A-Tudor / H3K4me3 peptide binding; note: % is set by controls: 0 for no effect and ±100 for the full control effect; nearly all actives have a fitted effect of over 50% in size
G9a block = G9a (human) methyltransferase inhibition; Q96KQ7; Potency, µM (series often up to 102 µM), inactives show at the highest dose activity, negative = inhibition, usual class: inhibitors; G9a H3K9 monomethylation, AlphaScreen, 2 h; AID 504332; hit rate 8.8% among 350,000; note: % is set by controls: 0 for no effect and ±100 for the full control effect; nearly all actives have a fitted effect of over 75% in size
Target sequence (Q96KQ7 913-1193 limits assumed): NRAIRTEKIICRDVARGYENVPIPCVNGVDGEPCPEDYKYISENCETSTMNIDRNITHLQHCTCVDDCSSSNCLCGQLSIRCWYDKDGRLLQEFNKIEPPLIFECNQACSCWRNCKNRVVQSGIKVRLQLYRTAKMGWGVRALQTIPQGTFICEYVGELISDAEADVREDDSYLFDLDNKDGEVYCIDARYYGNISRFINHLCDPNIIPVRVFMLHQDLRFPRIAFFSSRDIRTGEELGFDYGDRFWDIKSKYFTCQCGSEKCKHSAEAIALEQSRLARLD
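Using a bead-based AlphaScreen, monomethylated H3K9 product from 2 h room-temperature reactions (G9a 20 nM, peptide 500 nM, SAM 20 uM) was detected with 0.5 ug/mL rabbit anti-H3K9me1 antibody.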
PLK1 PBD block = PLK1 (human) polo-box domain binding inhibition. P53350. Plk1 PBD binding of FITC phosphopeptide, fluorescence polarization. Potency, µM, inactives show max response, negative = inhibition, usual class: inhibitors. hit rate 2.8% among 360,000; note: series mostly up to about 57 µM; % is set by controls: 0 for no effect and ±100 for the full control effect; nearly all actives have a fitted effect of over 65% in size
HP1b chromo inh = inhibitors of HP1-beta chromodomain binding to methylated histone tails; P83916; Potency, µM (doses to about 114 µM), inactives show top-dose activity change, negative = inhibition, usual class: inhibitors; AID 540317; hit rate 0.56% among 390,000; AlphaScreen HP1-beta / biotin-H3K9me3 peptide binding; note: nearly all actives have a fitted effect of over 70% in size
Target sequence (P83916 whole entry, looked up): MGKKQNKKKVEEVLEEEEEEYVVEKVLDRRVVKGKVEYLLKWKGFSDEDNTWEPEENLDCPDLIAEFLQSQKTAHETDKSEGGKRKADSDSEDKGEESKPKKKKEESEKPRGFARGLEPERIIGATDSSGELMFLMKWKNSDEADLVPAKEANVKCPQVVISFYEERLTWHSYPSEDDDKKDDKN
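AlphaScreen: HP1-beta (50 nM) preformed 30 min with biotin-H3(1-18)K9me3 peptide (50 nM) in PBS pH 7.4, 0.01% Tween-20. Compound added for 30 min at RT, then streptavidin donor/nickel chelate acceptor beads (10 ug/mL) for 30 min.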
The depositor's hits bear a star; ? = inconclusive; . = not tested or not shown; [ ] = another dose, or the depositor's remark. Calls come from the whole dose curve; as a rule, active = well fitted curve in the direction sought with a large enough effect; inconclusive = small, poorly fitted or top-dose-only effect, or another doubt; inactive = no such curve, though single readings can be large; an effect the other way counts as inactive or inconclusive. Potency is the fitted concentration of half-maximal effect.

SMILES	Sfp inh	BAZ2B inh	JMJD2A Tudor	G9a block	PLK1 PBD block	HP1b chromo inh
N/C(Cc1ccc(Cl)cc1Cl)=N\OC(=O)c1ccc(Br)o1	6%	-19%	5%	48%[12.7 µM]	-8%	33%
COc1ccc(O)c(/C=N/N2CCCCC2)c1	8%	50µM*	50µM*	50µM*	-19%	4%
O=C(Nc1nc(-c2cccnc2)cs1)c1cccc([N+](=O)[O-])c1	-28%	-6%	-21%	7%	-10%	12%
COc1cc(OC)cc(C(=O)Nc2cccc(-c3cn4ccsc4n3)c2)c1	.	71µM*	?	-24%[59 µM]	.	0%[57 µM]
COc1ccc(-c2nnc(SCC(=O)NCCc3ccc(OC)c(OC)c3)nc2-c2ccc(OC)cc2)cc1	.	?	?	8.9µM*	.	6%
Cc1cccc2c1cnn2C(=O)CCC(=O)NCc1ccc(F)cc1	6%	-5%	-18%	3%	-14%	33%
Cc1ccccc1/C=N/Nc1ccc(Cl)nn1	2%	-27%	-13%	10µM*	-12%	43%
CCOC(=O)N1C(C)CN(/[N+]([O-])=N/Oc2ccc([N+](=O)[O-])cc2[N+](=O)[O-])CC1C (stereo unspecified)	8%	.	-15%	.	.	34%
COc1ccc(O)c(/C=N/n2c(-c3ccco3)csc2=Nc2cccnc2)c1	1%	?	-6%[57.1 µM]	20%[59 µM]	-13%	1%
Oc1c(Br)cc(Br)c2cccnc12	19%	.	40µM*	-41%[2.33 µM]	-23%	30%
CCn1c2ccccc2c2cc(NC(=O)c3cc(OC)cc(OC)c3)ccc21	30%	-10%	-21%	15%	-11%	19%
Cc1ccc(CNC(=O)Cc2nc3nc(C)cc(C)n3n2)cc1	15%	11%	5%	24%[59 µM]	0%	40%
CC1(c2ccc(F)cc2)OC(=O)c2c1ccc1ccccc21 (stereo unspecified)	.	.	.	.	-1%	.
CCc1c(C2(O)CCCCC2)[nH]c2ccc(C#N)cc12	.	.	-16%	.	-18%	17%
Cc1ccc(NC(=O)Cc2n[nH]c(=S)n2C)cc1	22%	-24%	8.9µM*	?	3%	31%
CCc1cccc(NC(=O)c2coc(=O)c3ccccc23)c1	.	6%	-15%	8%[59 µM]	.	10%
O=C(NCc1nc(-c2ccc(C(F)(F)F)cc2)no1)Nc1ccc(OC(F)(F)F)cc1	28%	6%	-3%	.	-2%	64%
COC(=O)c1ccc2c(=O)n(CCCN3CCCC3=O)c(=S)[nH]c2c1	-15%	71µM*	?	-30%[12.7 µM]	-7%	27%
CCOC(=O)c1[nH]c2ccccc2c1NC(=O)Nc1ccc(OC)cc1	-22%	12%	-4%	50µM*	-6%	18%
COc1cc(C2C(C#N)=C(N)Oc3cc(N(C)C)ccc32)cc2c1OCO2 (stereo unspecified)	-27%	45µM*	50µM*	?	0%	?
CC(C)(C)C1CCc2c(sc(NC(=O)CSc3ncn[nH]3)c2C#N)C1 (stereo unspecified)	?	-4%	-15%	25µM*	19µM*	-29%
CCCN1CCN(CCCNC(=O)c2ccc3c(c2)sc2nc(-c4ccc(OCC)cc4)cn23)CC1	.	28µM*	?	?	.	-17%
O=C(Cc1cccs1)N1CCN(c2nc(-c3ccc(Cl)cc3)cs2)CC1	-15%	-6%	-22%	71µM*	-12%	-12%
O=C(O)C1NCCN(C(=O)c2ccc3c(ccc4ccccc43)c2)C1C(=O)O (stereo unspecified)	-10%	.	.	.	.	.
COc1cc(C(c2oc(CO)cc(=O)c2O)c2oc(CO)cc(=O)c2O)cc(OC)c1OC	-25%	50µM*	?	11µM*	-10%	55%
SMILES	Sfp inh	BAZ2B inh	JMJD2A Tudor	G9a block	PLK1 PBD block	HP1b chromo inh
CCOC(=O)c1cc(S(=O)(=O)N2CCN(c3cccc(C)c3)C(C)C2)[nH]n1 (stereo unspecified)	.	?	?	14µM*	.	2%[57 µM]
N=c1n(CCN2CCCC2)c2ccccc2n1CC(O)c1ccc(Cl)c(Cl)c1 (stereo unspecified)	-5%	-5%	?	?	24µM*	52%
c1ccc(-c2cccs2)nc1	19%	7%	-5%	31%	-8%	0%
COCCNCCCCSc1ccc(Cl)cc1	?	56µM*	8.9µM*	.	-20%	-35%
COc1cc(C(=O)Nc2nc(-c3ccc(F)cc3)cs2)ccc1OCC(=O)N1CCOCC1	-5%	0%	?	?	27µM*	-17%
Cc1cccc(NC(=O)c2ncn3c2C(=O)N[C@H](C)C3)c1	.	.	.	.	-16%	.
COc1ccc(S(=O)(=O)NCCc2cn3nc(C)c(C)nc3n2)cc1F	-6%	-4%[57.1 µM]	-12%	13%	-17%	32%
COc1cc(CNCCSc2nnnn2C)ccc1OCc1ccc(C)cc1	.	?	-7%	-1%[59 µM]	.	36%
COc1ccc(Nc2nc(-c3ccc(OC)cc3)cs2)cc1	-6%	-1%	-1%	-27%	-7%	28%
COc1ccc2c(=O)c3c(=O)n(Cc4ccco4)c(-c4cc(OC)c(OC)c(OC)c4)nc3oc2c1	?	-5%	-20%	?	-13%	23%
Cc1cccnc1Nc1nc(-c2ccc(O)c(O)c2)cs1	50µM*	40µM*	45µM*	11µM*	?	?
CN1CCC(NC(=S)Nc2cccc([N+](=O)[O-])c2)CC1	-4%	-20%	-13%	45µM*	-20%	6%
CC1CCCCC12NC(=O)N(CC(=O)N1CCc3ccccc3C1)C2=O (stereo unspecified)	.	-5%	-7%	?	-3%	10%
O=C(c1ccccc1)N1N=C(c2cccs2)CC1c1ccccc1O (stereo unspecified)	?	?	-34%	-4%	-15%	5%
O=C(O)c1cccc(-n2cccc2/C=C\[N+](=O)[O-])c1	-13%	?	22µM*	.	27µM*	?
COc1ccc(/C(O)=C2/C(=O)C(=O)N(Cc3cccnc3)C2c2ccco2)cc1OC (stereo unspecified)	10%	-2%	25µM*	-8%	-5%	-4%
CN(C)c1ccc(C(c2nnnn2C(C)(C)C)N2CCc3ccccc3C2)cc1 (stereo unspecified)	-12%	?	.	40µM*	.	.
COCC(C)n1c(C)cc(C(=O)Cn2nc(C(=O)O)c3ccccc3c2=O)c1C (stereo unspecified)	14%	-32%	-34%	45µM*	-10%	-17%

Screening results as filed in PubChem BioAssay.
